Laboratory results from the supplement of paper PMC6555819.

Tests used:
Test in all cases: PBM binding z-score (relative to random genomic background probes); higher = stronger binding; sequences stand for … in GC…GCGATTGACAGCGTAGAATGAAGG
[1] = test system: RARg:RXRa (NR concentration 270 nM, RXRa partner concentration 90 nM)
How it was run: (§1)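 Ligand-free nuclear receptor dimers were applied to custom Agilent 4×180K protein-binding microarrays whose double-stranded probes carried direct-repeat seeds, single-nucleotide variants, half-site ablations and random human genomic background sequences in 34-nt variable regions. Incubation lasted 1 h. Binding z-scores were computed against the random background probes from regression-normalized fluorescence.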

[2] = test system: RARg homodimer (NR concentration 270 nM)
How it was run: as §1

[3] = test system: RXRa DBDmut IVT, anti-RXR (DBD mutation: RXRa K156A/R161A, NR concentration 90 nM)
How it was run: as §1

[4] = test system: RXRa homodimer (NR concentration 180 nM)
How it was run: as §1

[5] = test system: THRa:RXRa (NR concentration 90 nM, RXRa partner concentration 90 nM)
How it was run: as §1

[6] = test system: THRa homodimer (NR concentration 90 nM)
How it was run: as §1

[7] = test system: VDR homodimer (NR concentration 270 nM)
How it was run: as §1

Sequence | PBM binding z-score [1] | PBM binding z-score [2] | PBM binding z-score [3] | PBM binding z-score [4] | PBM binding z-score [5] | PBM binding z-score [6] | PBM binding z-score [7]
CCTTACGGGTTACTCCAGGTTATAGCATCGGAGT | 0.987 | 0.779 | -0.0626 | 1.26 | 4.49 | 0.236 | 0.487
GCTGCTAGGTCAACTGATGGCCAGCTAAAGCTCG | 4.59 | 5.33 | 1.01 | 2.75 | 2.89 | 0.674 | -0.329
TATCAAAGTTCAAAGGTAACGTAAGTATCCACAC | 6.25 | 6.03 | 4.5 | 7.49 | 3.56 | 0.168 | 4.2
CGAACAAGGTCATTGACAGGACAGTGAATAGTAA | 6.27 | 5.95 | 4.45 | 5.53 | 3.96 | 2.16 | 3.2
TCTAGTTGGTCACGGAGGTCCCACACGACGGGTA | 1.02 | 1.61 | 0.484 | 0.931 | 0.42 | 0.108 | -0.235
AATAAAGGGTCATCGTAGGCCAGAGTACGCACAG | 6.49 | 6.51 | 3.4 | 6.51 | 4.49 | 0.425 | 3.62
CCTTACGGGTCCCTCCAGGTTATAGCATCGGAGT | 0.0762 | 0.0141 | -1.22 | 0.2 | 3.05 | 0.1 | 0.267
TACCCTAGGTCATTGGGCCAGTATAGTACGCATC | 4.13 | 4.3 | 1.87 | 3.19 | 3.08 | 1.37 | 1.77
GCTGCTAGGTCAACTGATGGTCATCTAAAGCTCG | 5.46 | 5.43 | 1.87 | 3.25 | 3.09 | 1.12 | 0.187
CGTCAAACTTCAACTAAGGTAACGTAAAGCACGC | 0.289 | 0.43 | 0.617 | 0.424 | 2.4 | 1.98 | 0.47
TACCCTAGGTCATTCAGGGGCCAGTATAGAAAGC | 6.19 | 5.02 | 1.56 | 3.18 | 3.65 | 1.29 | 1.84
CGTCCAAGGTCACGGTCAGTGAAAGAGACTCGAA | 7.19 | 8.03 | 4.12 | 7.6 | 4.29 | 3.63 | 2.8
CGTCCAAGGTCGAAGGTCAGTGAAGAGATGACGG | 4.83 | 4.64 | 1.82 | 6.09 | 3.04 | 0.66 | 1.14
TCTTGTAGATCAATAGAAGTTAAGAAAGTGCGCT | 0.119 | 0.155 | 1.24 | 0.537 | 0.00398 | -0.786 | 0.102
ATATGTAGGTTGGGGTCATTCAGAAAGTAGGGAA | 5.15 | 3.36 | 3.69 | 7 | 4.34 | 3.84 | 6.23
AGAATGAGGTTACTAAAGATCAGGGAAACGCTTG | 1.61 | 1.25 | 0.94 | 1.59 | 2.19 | 0.398 | 0.00246
CCTTACGGGTCACTCCAGGTTATATCATCGGAGT | 4.35 | 4.43 | 1.46 | 4.17 | 5.19 | 0.814 | 1.49
CCTACTGGGCCAAAGAGGTCATTGATGCCGATAA | 4.01 | 3.31 | 1.39 | 4.45 | 3.35 | 0.927 | 3.97
ATCGAAAGGTCGACGCGGTGAGTATACACCGTTT | 4.07 | 4.09 | 1.12 | 3.83 | 1.97 | -0.506 | 0.391
AGAATGAGGTCATACGTAGATCAGGGAAGAAAGT | 6.31 | 5.97 | 4.7 | 6.67 | 4.18 | 3.25 | 4.56

Sequence | PBM binding z-score [1] | PBM binding z-score [2] | PBM binding z-score [3] | PBM binding z-score [4] | PBM binding z-score [5] | PBM binding z-score [6] | PBM binding z-score [7]
AGTCAAAGTTGAGGACGAGGTAACGTAAAGCACG | 1.38 | 1.24 | -0.405 | 0.856 | 3.3 | 1.96 | 0.344
ATATGTAGGTTAGCTGGGGTCCTTCAGACTAGGC | 0.698 | 0.529 | 0.183 | 0.692 | 3.45 | 0.268 | 0.249
CGTACAAGGTCAAAGGTCAGTGAAGAGATGACGG | 8.95 | 8.28 | 4.22 | 10.5 | 4.71 | 2.58 | 4.13
CGTCCAAGGTCTAGGTCAGTGAAAGAGACTCGAA | 1.6 | 2.4 | 0.323 | 0.486 | 1.86 | 0.936 | 0.00097
TTACCAAGGTCAAGGTCGTTGATCCCTCTGTAGA | 6.48 | 6.91 | 3.27 | 6.84 | 4.38 | 3.6 | 4.9
CCTAGCAGGCCAATCTAGGTCACTCAAGGCTTGA | 1.5 | 1.85 | 0.439 | 0.64 | 4.18 | 1.57 | 0.1
CAAACTAGGTCAAGAGGTCAAAGTTCGCTTCCCG | 8.33 | 7.43 | 3.49 | 8.33 | 4.67 | 2.78 | 5.53
CCGAGGAGGTTACGAGGGGGCATTCAGTGCGAAT | 4.21 | 3.17 | 2.24 | 3.28 | 4.49 | 0.537 | 3.87
TCTTGTAGGTCAATAGAGGTTAAGAAAGTGCGCT | 4.56 | 5.15 | 1.88 | 4.31 | 4.71 | 0.329 | 1.63
ACTTACGGCTCAACGAGGTTATAGCACGCGTATA | 0.411 | 0.49 | 0.343 | 0.9 | 1.33 | 0.562 | 0.756
CTATGTAGGTCAAGGGGGTCATTCAGTTTGAAAG | 7.26 | 6.93 | 3.29 | 7.64 | 4.27 | 2.15 | 7.37
ATCGAAAGGTCCAAGGTGAGTATACCCACCCGAA | 0.919 | 1.08 | 0.0908 | 0.853 | 1.35 | 0.653 | 0.214
TAGCCTAGGTTATGGGCCAGTATACCACGCGAAC | 0.379 | 0.719 | -0.976 | 0.432 | 0.373 | -0.271 | -0.399
ATCGAAAGGTCGAAGGTGCGTATACCCACCCGAA | 3.93 | 3.91 | 1.37 | 4.23 | 1.66 | -0.362 | 0.858
CCTAGTTGTTCAGGAGGTCACACACCGGATATGA | 4.48 | 4.35 | 1.15 | 4.73 | 3.62 | 2.81 | 3.5
TCTGCTAGGTCATCGATGGTCAGCTAATCTGCTA | 3.79 | 4.88 | 1.53 | 2.73 | 3.33 | 0.553 | -0.0904
CCTCGGAGGACAGAAGGTCAAAGCTGTCCGCTTT | 4.94 | 4.52 | 0.948 | 4.07 | 3.2 | 0.161 | 0.867
AGAATGAGGTTAAGTTCAGGGAAACAGAATACAT | 3.41 | 2.98 | 2.38 | 3.6 | 3.34 | 1.48 | 3.44
TCTTGTAGATCAACAGGAGGTTAATAAAGATCGA | 0.776 | 0.301 | 0.161 | 1.03 | 0.904 | -0.0853 | -0.179
GCTAGTTGGTCAGTAAAAGGTGACACACCGGTCG | 1.58 | 1.17 | -0.429 | 0.87 | 0.938 | -0.422 | -0.475

Sequence | PBM binding z-score [1] | PBM binding z-score [2] | PBM binding z-score [3] | PBM binding z-score [4] | PBM binding z-score [5] | PBM binding z-score [6] | PBM binding z-score [7]
AAAACAGGGTCATCGTAGGCCAGAGTACGCACAG | 6 | 5.11 | 3.74 | 7.23 | 4.81 | 1.58 | 4.06
AGTCAAAGTTCATCTAGGTCACGTAAGATATGCT | 6.63 | 7.35 | 4.81 | 5.75 | 4.62 | 2.83 | 7.84
CGTCCAAGGTCAAGGTCAATGAAAGAGACTCGAA | 7 | 7.87 | 3.91 | 6.52 | 4.35 | 3.41 | 3.28
TCTCGGAGGACACAAAGGTCAGAGCTTTCCAGAG | 4.8 | 5.32 | 0.957 | 4.32 | 3.45 | 0.913 | 2.06
CAAACTAGGTCACAGTGGTCAAAGTCCGTGCGTA | 4.19 | 5.18 | 1.51 | 3.32 | 3.17 | 1.43 | 1.23
ACTTAAGGGTCAACGAGGTTATAGCACGCGTATA | 6.9 | 6.85 | 3.8 | 7.56 | 4.4 | 1.07 | 5.42
CGAACTACGTCATCCAGGACAGTGAATACATTGA | 0.374 | 0.537 | 0.498 | 0.2 | 1.27 | 1.03 | 0.313
CCTGCTAGGTCATGGTCAGCGAATCTACAGTATG | 4.05 | 4.93 | 1.92 | 3.09 | 2.9 | 1.16 | 0.226
TAGCCTAGGTCATGCGGGCCAATATAGTGTCGGC | 3.98 | 4.36 | 0.554 | 3.1 | 3.14 | 0.979 | 0.902
TAGCCTAGGTCATGCGGGACAGTATAGTGTCGGC | 3.95 | 4.49 | 0.879 | 3.05 | 3.04 | 0.939 | 1.16
ATCGAAAGGTCCACGAGGTGAGTATACACCGTTT | 1.13 | 1.3 | 0.571 | 0.952 | 1.96 | 0.835 | 0.691
ATATGTAGGTTAAGCGTCATTCAGGTTGGTTCGC | 0.863 | 0.763 | 0.559 | 1.15 | 0.543 | 0.263 | 0.378
CGAACTAGGTCGTCCAGGACAGTGAATACATTGA | 0.869 | 1.08 | 1.02 | 0.72 | 2.27 | 0.874 | 0.591
CGAACTAGGTCAAGGACAGTAAATCTCCGCACGC | 4.01 | 4.54 | 1.47 | 2.55 | 3.16 | 2.01 | 0.575
TCGTGTAGGTTACGGGGGCATTCAGGGATGAAGA | 4.09 | 3.31 | 2.75 | 3.35 | 4.09 | 2.66 | 3.98
CGTCCAAGGTCATTGGAGGTCAGTGAAGACAGAT | 7.03 | 7.55 | 4.46 | 6.96 | 5.19 | 3.37 | 5.22
TAGCCTAGGTCATACAGGGGCCAGTATAGAAAGC | 5.98 | 4.71 | 1.04 | 3.26 | 3.27 | 0.799 | 0.824
ATCGAAAGGTCGACCAGGTGAGTATACACCGTTT | 4.38 | 4.1 | 1.3 | 4.37 | 3.34 | 0.391 | 1.22
